In PubChem BioAssay AID1159580 (chemical genetic matrix, 2015):
Several values for one entry are separate records, joined by “and”; a condition that tells them apart may be missing. Equal values may be shown once. Out of some 5,500 compounds screened, about 2,000 (36%) were called active. Not shown: some 18% with an inconclusive outcome. Rule as the data show it: active = normalized growth mostly below about 0.91 (no sharp cut-off); inconclusive = no clear call, values can overlap the other calls; inactive = mostly above about 0.92. The list shows a part of the results.

Assay: chemical genetic growth profiling, strain panel (AID 1159580);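 also: tested at 20 µM; growth read once vehicle control cultures reached saturation at 30 °C; 1 = growth at the plate median or of vehicle wells; lower values mean less growth of the strain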
Settings: S. cerevisiae deletion strains, growth OD

Measured: normalized growth

CN(C)C(=O)Oc1cccc([N+](C)(C)C)c1
inactive: locus YAL021C, strain ccr4, active compounds read low 0.987 | locus YAL026C, strain drs2, active compounds read low 1 | locus YAL030W, strain snc1, active compounds read low 1 | locus YAL040C, strain CLN3, active compounds read low 1 | locus YBL061C, strain skt5, active compounds read low 1.01 | locus YBR009C, strain hhf1, active compounds read low 1 | locus YBR021W, strain FUR4, active compounds read low 0.992 | locus YBR023C, strain chs3, active compounds read low 0.988 | locus YBR171W, strain sec66, active compounds read low 0.992 | locus YBR229C, strain ROT2, active compounds read low 0.985 | locus YBR231C, strain swc5, active compounds read low 0.988 | locus YBR279W, strain paf1, active compounds read low 1 | locus YCL011C, strain gbp2, active compounds read low 0.996 | locus YCL016C, strain dcc1, active compounds read low 0.992 | locus YCL029C, strain bik1, active compounds read low 0.978 | locus YCL061C, strain MRC1 (second series), active compounds read low 1 | locus YCL061C, strain MRC1, active compounds read low 0.996 | locus YCL069W, strain vba3, active compounds read low 1 | locus YCR088W, strain abp1, active compounds read low 0.99 | locus YDL005C, strain med2, active compounds read low 0.983 | locus YDL035C, strain GPR1, active compounds read low 0.997 | locus YDL040C, strain nat1, active compounds read low 0.992 | locus YDL074C, strain BRE1, active compounds read low 1.05 | locus YDL101C, strain DUN1, active compounds read low 0.986 | locus YDL134C, strain PPH21, active compounds read low 0.987 | locus YDL185W, strain tfp1, active compounds read low 0.98 | locus YDL192W, strain arf1, active compounds read low 0.98 | locus YDR001C, strain nth1, active compounds read low 0.998 | locus YDR069C, strain doa4, active compounds read low 0.978 | locus YDR101C, strain arx1, active compounds read low 0.977 | locus YDR137W, strain rgp1, active compounds read low 1.01 | locus YDR150W, strain NUM1, active compounds read low 1 | locus YDR159W, strain sac3, active compounds read low 0.978 | locus YDR162C, strain NBP2, active compounds read low 0.999 | locus YDR195W, strain ref2 1.01 | locus YDR297W, strain sur2, active compounds read low 0.996 | locus YDR318W, strain mcm21, active compounds read low 0.98 | locus YDR334W, strain swr1, active compounds read low 1 | locus YDR335W, strain msn5, active compounds read low 1.01 | locus YDR363W, strain ESC2, active compounds read low 1.04 | locus YDR388W, active compounds read low 0.986 | locus YDR392W, strain spt3, active compounds read low 0.996 | locus YDR502C, strain sam2, active compounds read low 0.977 | locus YEL003W, strain gim4, active compounds read low 1.01 | locus YEL037C, strain rad23, active compounds read low 0.998 | locus YEL061C, strain CIN8 (second series), active compounds read low 1 | locus YEL061C, strain CIN8, active compounds read low 0.994 | locus YER002W, strain NOP16, active compounds read low 1.01 | locus YER015W, strain faa2, active compounds read low 1 | locus YER016W, strain bim1, active compounds read low 1.01 | locus YER110C, active compounds read low 0.991 | locus YER111C, strain swi4, active compounds read low 1.02 | locus YER155C, strain BEM2 (second series), active compounds read low 1.01 | locus YER155C, strain BEM2, active compounds read low 0.974 | locus YER167W, strain BCK2, active compounds read low 0.987 | locus YFR010W, strain ubp6, active compounds read low 0.996 | locus YGL078C, strain dbp3, active compounds read low 0.983 | locus YGL086W, strain mad1, active compounds read low 0.997 | locus YGL167C, strain pmr1, active compounds read low 1.07 | locus YGL173C, strain kem1, active compounds read low 1.01 | locus YGL227W, strain vid30, active compounds read low 0.992 | locus YGL240W, strain doc1, active compounds read low 0.986 | locus YGL248W, strain PDE1, active compounds read low 0.993 | locus YGL253W, strain hxk2, active compounds read low 1.01 | locus YGR135W, strain pre9, active compounds read low 0.981 | locus YGR229C, strain SMI1, active compounds read low 1.02 and 1.01 | locus YGR252W, strain gcn5, active compounds read low 1.06 | locus YHR013C, strain ard1, active compounds read low 1.02 | locus YHR027C, strain rpn1, active compounds read low 0.99 | locus YHR030C, strain SLT2, active compounds read low 0.992 and 0.979 | locus YHR079C, strain IRE1 (second series), active compounds read low 0.979 | locus YHR079C, strain IRE1, active compounds read low 0.961 | locus YHR094C, strain hxt1, active compounds read low 0.989 | locus YHR129C, strain ARP1, active compounds read low 0.989 | locus YHR142W, strain chs7, active compounds read low 1.03 | locus YHR200W, strain rpn10, active compounds read low 0.981 | locus YIL066C, strain RNR3, active compounds read low 0.996 | locus YIL073C, strain SPO22, active compounds read low 0.965 | locus YIL125W, strain kgd1, active compounds read low 0.998 | locus YIR030C, strain dcg1, active compounds read low 0.983 | locus YJL092W, strain hpr5, active compounds read low 0.996 | locus YJL095W, strain BCK1 (second series), active compounds read low 0.996 | locus YJL095W, strain BCK1, active compounds read low 1.01 and 0.988 | locus YJL115W, strain asf1, active compounds read low 1 | locus YJL129C, strain trk1, active compounds read low 0.987 | locus YJL134W, strain LCB3, active compounds read low 0.986 | locus YJL154C, strain vps35, active compounds read low 1.01 | locus YJL164C, strain tpk1, active compounds read low 1.01 | locus YJL166W, strain qcr8, active compounds read low 0.999 | locus YJL168C, strain set2, active compounds read low 0.988 | locus YJL187C, strain SWE1 (second series), active compounds read low 0.987 | locus YJL187C, strain SWE1, active compounds read low 0.992 | locus YJR043C, strain POL32, active compounds read low 1.02 | locus YJR066W, strain TOR1, active compounds read low 0.947
